The nature of assay [1]: TOX21_p53_BLA_p5_viability: Viability Assessment in the Tox21 HCT-116 p53 Agonism Beta-lactamase Assay, Phase 5 (AID 2283600). In short, it runs like this: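 ATP luminescence (CellTiter-Glo, 30 min, RT) served as the viability read-out, with loss of signal indicating cytotoxicity. Compounds in DMSO were pinned at a 217-fold dilution onto 4000 cells/well and incubated 16 h, 37C.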

Assay [2] deals with Cellular tumor antigen p53 (Homo sapiens) (UniProt P04637). Put plainly: TOX21_p53_BLA_p4_ratio: Tox21 HCT-116 p53 Agonism Beta-lactamase Assay, Ratio, Phase 4 (AID 2283601). In short, it runs like this:
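Signal is the blue/green (460nm/530nm) ratio of cleaved versus uncleaved CCF4-AM substrate, read after 2 h substrate loading. Cells were HCT116 carrying the p53-responsive beta-lactamase reporter, dosed 16 h at 37C, 5% CO2; CellTiter-Glo measured in parallel.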

Assay [3] in a line: Tanguay_ZF_120hpf_MORT_legacy: (Legacy) Oregon State University Tanguay Lab 120 Hour Post-fertilization zebrafish Assay for Mortality (AID 2283633). In short, it runs like this: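 Brightfield scoring of embryo death (binary) at 24 and 120 hpf; static exposure 6–120 hpf, 28C, sealed and foil-covered. Pronase-dechorionated 5D wild-type larvae, single embryo per well. DMSO 0.64% v/v; trimethyltin chloride 5uM positive control.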

A short description of assay [4]: Tanguay_ZF_120hpf_YSE_legacy: (Legacy) Oregon State University Tanguay Lab 120 Hour Post-fertilization zebrafish Assay for Yolk Sac Edema (AID 2283634).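 For AC50: actives raise the incidence of yolk sac edema above the DMSO baseline.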 The gist of the method:
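Binary brightfield scoring of yolk sac edema at 120 hpf; DMSO baseline, gain-of-signal fitting. Dechorionated 5D larvae, one per well, static exposure 6–120 hpf, 28C, 0.64% DMSO. Dead embryos not scored.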

A short description of assay [5]: Tanguay_ZF_120hpf_AXIS_legacy: (Legacy) Oregon State University Tanguay Lab 120 Hour Post-fertilization zebrafish Assay for Body Axis Malformation (AID 2283635).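 For AC50: potency for an increased fraction of larvae scored with body axis malformation.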 The gist of the method:
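Embryos: 5D wild-type, pronase-dechorionated 4 hpf; static exposure 6–120 hpf, 28C, sealed, dark, 1 embryo/well, 0.64% DMSO. 120 hpf axis malformation scored present/absent; dead embryos excluded. Analysed as gain of signal vs DMSO.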

The nature of assay [6]: Tanguay_ZF_120hpf_EYE_legacy: (Legacy) Oregon State University Tanguay Lab 120 Hour Post-fertilization zebrafish Assay for Eye Malformation (AID 2283636).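 Note: binary presence or absence of eye malformation scored by brightfield in 120 hpf larvae.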 The gist of the method: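 Binary brightfield scoring of eye defects at 120 hpf after static exposure from 6 hpf of single pronase-dechorionated wild-type embryos (28C, 0.64% DMSO). Non-mortality endpoints omitted where embryos died; fit vs DMSO.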

The nature of assay [7]: Tanguay_ZF_120hpf_SNOU_legacy: (Legacy) Oregon State University Tanguay Lab 120 Hour Post-fertilization zebrafish Assay for Snout Malformation (AID 2283637). The gist of the method: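 Binary snout-malformation call at 120 hpf in wild-type 5D embryos, chorion removed by pronase, under static exposure from 6 hpf at 28C (0.64% DMSO). Embryos dying by 24 or 120 hpf excluded.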

The nature of assay [8]: Tanguay_ZF_120hpf_JAW_legacy: (Legacy) Oregon State University Tanguay Lab 120 Hour Post-fertilization zebrafish Assay for Jaw Malformation (AID 2283638).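 For AC50: active means more embryos with jaw malformation than DMSO controls.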 The gist of the method:
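Binary jaw-malformation calls at 120 hpf by brightfield imaging; DMSO (0.64% v/v) = baseline. Embryos: 5D wild-type, pronase-dechorionated, one per well from 6 hpf, static exposure, 28C, sealed, dark.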

A short description of assay [9]: Tanguay_ZF_120hpf_OTIC_legacy: (Legacy) Oregon State University Tanguay Lab 120 Hour Post-fertilization zebrafish Assay for Otic Vesicle Malformation (AID 2283639). The gist of the method:
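Wild-type zebrafish larvae, whole-embryo exposure from early stage to 120 hpf at 28C. Binary brightfield scoring of otic vesicle morphology, fitted in the positive direction against the DMSO baseline.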

The nature of assay [10]: Tanguay_ZF_120hpf_PE_legacy: (Legacy) Oregon State University Tanguay Lab 120 Hour Post-fertilization zebrafish Assay for Pericardial Edema (AID 2283640).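 For AC50: potency for increased incidence of pericardial edema versus DMSO baseline.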 In short, it runs like this: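 Static waterborne exposure, 5D wild-type embryos, 28C, to 120 hpf; final DMSO 0.64% (vol/vol). Binary PE call at 120 hpf by brightfield; fitted upward vs DMSO baseline. 5uM trimethyltin chloride as positive control.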

Assay [11] is described as follows: Tanguay_ZF_120hpf_SOMI_legacy: (Legacy) Oregon State University Tanguay Lab 120 Hour Post-fertilization zebrafish Assay for Somite Malformation (AID 2283647). The gist of the method:
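Binary brightfield scoring of somite defects at 120 hpf in 5D wild-type larvae; one dechorionated embryo per well, static exposure from 6 hpf, 28C, sealed and dark. Final DMSO 0.64%; trimethyltin chloride 5uM positive control.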

Assay [12] is described as follows: Tanguay_ZF_120hpf_PFIN_legacy: (Legacy) Oregon State University Tanguay Lab 120 Hour Post-fertilization zebrafish Assay for Pectoral Fin Malformation (AID 2283648).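 Note: each larva judged yes or no for fin defect by brightfield with dead larvae skipped.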 The gist of the method:
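Pectoral fin malformation was recorded as a binary endpoint at 120 hpf in wild-type Tropical 5D larvae, which had been dechorionated and exposed statically from 6 hpf at 28C in 0.64% DMSO. Dead embryos were excluded.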

Assay [13] is described as follows: Tanguay_ZF_120hpf_CFIN_legacy: (Legacy) Oregon State University Tanguay Lab 120 Hour Post-fertilization zebrafish Assay for Caudal Fin Malformation (AID 2283649). The gist of the method: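 Dechorionated 5D wild-type zebrafish, static exposure 6–120 hpf, 28C, sealed and dark, 0.64% v/v DMSO final. Binary fin-malformation call at 120 hpf, brightfield; gain of signal vs DMSO baseline.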

The nature of assay [14]: Tanguay_ZF_120hpf_PIG_legacy: (Legacy) Oregon State University Tanguay Lab 120 Hour Post-fertilization zebrafish Assay for Pigmentation Malformation (AID 2283650). In short, it runs like this: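 Pigment malformation recorded as a binary call at 120 hpf in zebrafish (Tropical 5D) exposed singly from 6 hpf after pronase dechorionation. Static, sealed, 28C exposure, 0.64% DMSO; mortality excludes scoring; positive-direction fit against DMSO.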

A short description of assay [15]: Tanguay_ZF_120hpf_CIRC_legacy: (Legacy) Oregon State University Tanguay Lab 120 Hour Post-fertilization zebrafish Assay for Circulatory Malformation (AID 2283651). The gist of the method:
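Binary circulatory-malformation call at 120 hpf via brightfield imaging, relative to DMSO controls. Embryos (5D strain, chorion removed) received static, light-shielded exposure at 28C.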

A short description of assay [16]: Tanguay_ZF_120hpf_SWIM_legacy: (Legacy) Oregon State University Tanguay Lab 120 Hour Post-fertilization zebrafish Assay for Swim Bladder Malformation (AID 2283654).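 Note: swim bladder malformation in each larva scored yes or no under brightfield.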 In short, it runs like this:
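Scoring is binary for swim bladder defects at 120 hpf, by brightfield inspection of zebrafish larvae. Embryos were exposed singly from 6 hpf after pronase dechorionation, at 28C with 0.64% DMSO; mortality excluded scoring.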

Assay [17] can be described thus: Tanguay_ZF_120hpf_TRUN_legacy: (Legacy) Oregon State University Tanguay Lab 120 Hour Post-fertilization zebrafish Assay for Truncated Body (AID 2283655). The gist of the method: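 Whole-embryo zebrafish screen: dechorionated 5D embryos, static exposure 6–120 hpf, 28C, sealed foil-covered plates, 0.64% DMSO. Binary truncation call; gain of signal versus DMSO baseline.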

Each structure is given as a SMILES string. Values joined by “and” are separate entries in the source; they are usually repeats but may differ in a detail not shown here. Equal entries are not always repeated. Inconclusive results are not listed. Some compounds were tested as several samples or in several runs, with calls that do not always agree. Active and inactive are the calls of the source. Rule for the calls: active = hit-call score of the fitted dose curve at least 0.9, where 1 is the maximum; inconclusive = response in the unintended direction; inactive = score below 0.9.

Chain of Cellular tumor antigen p53 (Homo sapiens) (P04637 whole entry, looked up): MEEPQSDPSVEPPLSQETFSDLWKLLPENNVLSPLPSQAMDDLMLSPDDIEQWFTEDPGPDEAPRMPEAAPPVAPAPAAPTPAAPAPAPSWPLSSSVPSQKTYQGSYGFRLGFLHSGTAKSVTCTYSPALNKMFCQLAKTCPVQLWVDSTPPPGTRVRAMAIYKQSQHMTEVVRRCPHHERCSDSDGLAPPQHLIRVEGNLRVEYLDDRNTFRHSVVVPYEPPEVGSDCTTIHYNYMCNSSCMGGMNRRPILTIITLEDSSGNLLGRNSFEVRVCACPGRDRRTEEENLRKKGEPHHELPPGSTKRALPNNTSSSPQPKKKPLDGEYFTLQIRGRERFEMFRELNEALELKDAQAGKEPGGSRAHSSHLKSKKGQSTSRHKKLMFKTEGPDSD

As a reminder, the AC50 is the concentration giving half of the maximal activity seen. In the case of `CCCC1COC(Cn2cncn2)(c2ccc(Cl)cc2Cl)O1` (stereo not given), the call in assay [1], in assay [2], in [3], in assay [5], in [9] and in [11] was inactive. Besides, the outcome in [12], in assay [13], in [14], in assay [15], in assay [16] and in [17] was inactive. For the same compound, the AC50 was 33.9 µM (active) in assay [4]; 26.9 µM (active) in assay [6]; 25.2 µM (active) in [7]; 25.2 µM (active) in assay [8]; 30.4 µM (active) in [10].

As to `Fc1ccc(Oc2ccnc3cc(Cl)cc(Cl)c23)cc1`, the call in [1], in [3], in assay [4], in assay [5], in assay [6] and in [7] was inactive. In addition, the compound was classed as inactive in [8], in assay [9], in assay [10], in assay [11], in [12] and in assay [13]. The result in assay [14], in [15], in assay [16] and in assay [17] was inactive. For the same compound, the AC50 in assay [2] was 81.6 µM (active).

As for `C#CCOS(=O)OC1CCCCC1Oc1ccc(C(C)(C)C)cc1` (stereo not given), the compound was called inactive in assay [1], in assay [2], in [3], in assay [4], in [5] and in [7]. Also, the compound was classed as inactive in [8], in assay [9], in [10], in assay [11], in assay [12] and in assay [13]. Further, the outcome in assay [14], in assay [15] and in assay [16] was inactive.

As to `CCCCOC(=O)c1ccccc1C(=O)OCCCC`, the result in assay [2], in [3], in assay [4], in assay [5], in [6] and in [7] was inactive. In addition, the compound was classed as inactive in [8], in assay [9], in assay [10], in assay [11], in assay [12] and in assay [13]. In addition, the compound was classed as inactive in [14], in assay [15], in [16] and in [17].

As to `Cc1c(F)c(F)c(COC(=O)C2C(/C=C(\Cl)C(F)(F)F)C2(C)C)c(F)c1F` (stereo not given), the compound was called inactive in assay [1], in assay [3], in [11], in assay [13], in assay [15] and in assay [16]. Also, the AC50 in [4] was 1.79 µM (active); in [5], 3.4 µM (active); in assay [6], 3.05 µM (active); in [7], 4.35 µM (active); in assay [8], 2.75 µM (active); in [9], 3.67 µM (active). The AC50 was 5.03 µM (active) in assay [10], 3.13 µM (active) in assay [12], 3.42 µM (active) in [14] and 2.36 µM (active) in assay [17].

For the compound `CCNc1nc(Cl)nc(NC(C)C)n1`, the result in [2], in assay [3], in assay [4], in [5], in assay [6] and in [7] was inactive. Besides, the compound was called inactive in assay [8], in assay [9], in assay [10], in [11], in assay [12] and in assay [13]. Besides, the result in [14], in assay [15], in assay [16] and in [17] was inactive.

As for `COc1cnc(OC)n2nc(NS(=O)(=O)c3c(OCC(F)F)cccc3C(F)(F)F)nc12`, the result in assay [1], in assay [2], in assay [3], in assay [5], in [6] and in assay [7] was inactive. For the same compound, the result in [8], in assay [9], in [10], in assay [11], in [12] and in assay [13] was inactive. Further, the compound was classed as inactive in assay [14], in assay [15], in [16] and in assay [17].

As for `CC(C)Oc1cc(-n2nc(C(C)(C)C)oc2=O)c(Cl)cc1Cl`, the half-maximal activity concentration (AC50) in assay [1] is 28.5 µM (active). The result in assay [2], in assay [3], in [4], in assay [5], in [6] and in assay [7] was inactive. The call in [12], in assay [13], in assay [15], in [16] and in assay [17] was inactive.

Take `COP(=S)(OC)Oc1nc(Cl)c(Cl)cc1Cl`: the compound was classed as inactive in assay [1], in assay [2], in assay [3], in [4], in [5] and in [6]. The result in assay [9], in assay [11], in [12], in assay [13], in assay [14] and in [15] was inactive. Also, the result in [16] and in assay [17] was inactive. In assay [8], the AC50 is 34 µM (active).

Regarding `COC(=O)C(C)Oc1ccc(Oc2ccc(Cl)cc2Cl)cc1` (stereo not given), the outcome in assay [3], in [4], in [5], in assay [6], in assay [7] and in [8] was inactive. Besides, the call in assay [9], in assay [10], in assay [11], in [12], in assay [13] and in assay [14] was inactive. The result in assay [15], in [16] and in [17] was inactive.

Regarding `CC(C)C1(C)N=C(c2nc3ccccc3cc2C(=O)O)NC1=O` (stereo not given), the outcome in [2], in assay [4], in [6], in assay [7], in [8] and in assay [9] was inactive. Moreover, the call in [10], in assay [11], in [12], in assay [14], in [15] and in [16] was inactive. In [17], the result was inactive.

As for `COc1nc(NC(C)C)nc(NC(C)C)n1`, the result in [2], in [3], in assay [4], in assay [5], in assay [6] and in assay [7] was inactive. Besides, the compound was classed as inactive in assay [8], in [9], in [10], in [11], in assay [12] and in assay [13]. The compound was classed as inactive in [14], in assay [15], in assay [16] and in assay [17].

On to `CCCCNC(=O)n1c(NC(=O)OC)nc2ccccc21`, for which the concentration at half-maximal activity (AC50) in assay [2] was 11.9 µM (active) and 9.73 µM (active); in [4], 52.3 µM (active); in assay [6] it was 72.8 µM (active); in assay [7] it was 56.7 µM (active); in assay [8], 59.2 µM (active); in [14], 27.9 µM (active). Moreover, the result in assay [3], in assay [5], in assay [9], in assay [10], in assay [11] and in assay [12] was inactive. Besides, the compound was classed as inactive in assay [13], in assay [15], in [16] and in assay [17].

For the origin of these results see PubChem BioAssay (EPA / NIEHS).
